An excerpt weighted towards active compounds, which were near 3.1% of everything screened.
S-ASM inh: Inhibitors of Secretory Acid Sphingomyelinase (S-ASM): qHTS; Potency, µM (top dose mostly 57.5 µM), for the others: top-dose activity change, negative = inhibition, most hits filed as inhibitors; Sphingomyelin phosphodiesterase (Homo sapiens), P17405; placental ASM, HMU-PC fluorogenic substrate, 60 min; 0.006% of 340,000 active
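Fluorogenic HMU-PC substrate (9 uM final) is turned over by placental ASM in 60 min at 37 C after a 10 min compound preincubation. Reaction ended by alkaline stop (pH 10), with fluorescence read at 386/447 nm.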
VDR inhibitor: Inhibitors of the vitamin D receptor (VDR): qHTS; Vitamin D3 receptor (Homo sapiens), P11473; VDR-SRC2-3 peptide fluorescence polarization, 2 h; Potency, µM, inactives show max response, negative = inhibition, most hits filed as inhibitors; 0.93% of 400,000 active; AID 504847, 2011; also: % is scaled to controls: 0 for no effect and ±100 for the full control effect
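Compounds are added to VDR with labelled SRC2-3 coactivator peptide and held 2 h at room temperature. Inhibition of the VDR–peptide interaction is then read as a change in fluorescence polarization.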
TDP1 block: qHTS Assay for Inhibitors of Tyrosyl-DNA Phosphodiesterase (TDP1); Potency, µM (series often up to 130 µM), inactives show at the top dose activity change, negative = inhibition, actives largely listed as inhibitors; 0.28% of 350,000 active; Tyrosyl-DNA phosphodiesterase 1 (Homo sapiens), Q9NUW8; recombinant TDP1, AlphaScreen DNA substrate cleavage; also: % is scaled to controls: 0 for no effect and ±100 for the full control effect; nearly all actives have a fitted effect of over 40% in size
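E. coli-derived human Tdp1, 1 nM final. Cpd preinc 15 min RT; substrate 15 nM final, 5 min RT; AS bead mix 10 ug/ml final, 10 min RT. Signal loss = tyrosine-FITC cleavage. No-enzyme wells = max signal.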
PLK1 PBD inh: qHTS for Inhibitors of PLK1-PDB (polo-like kinase 1 - polo-box domain): Primary Screen; Serine/threonine-protein kinase PLK1 (Homo sapiens), P53350; 2.8% of 360,000 active; Plk1 PBD binding of FITC phosphopeptide, fluorescence polarization; Potency, µM, for inactives: max response, negative = inhibition, usual class: inhibitors; AID 720504, 2013; also: series mostly up to about 57 µM; % is scaled to controls: 0 for no effect and ±100 for the full control effect; nearly all actives have a fitted effect of over 65% in size
Tb PFK block: qHTS Assay to Find Inhibitors of T. brucei phosphofructokinase; ATP-dependent 6-phosphofructokinase (Trypanosoma brucei brucei), O15648; T. brucei PFK, ADP-Glo luminescence; Potency, µM (doses to about 57.5 µM), without a hit: at the top dose activity, negative = inhibition, most hits filed as inhibitors; 0.17% of 330,000 active;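 also: 0% = uninhibited 1x PFK enzyme wells and -100% = no-enzyme wells; nearly all actives have a fitted effect of over 60% in size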
Target sequence (O15648 whole entry, looked up): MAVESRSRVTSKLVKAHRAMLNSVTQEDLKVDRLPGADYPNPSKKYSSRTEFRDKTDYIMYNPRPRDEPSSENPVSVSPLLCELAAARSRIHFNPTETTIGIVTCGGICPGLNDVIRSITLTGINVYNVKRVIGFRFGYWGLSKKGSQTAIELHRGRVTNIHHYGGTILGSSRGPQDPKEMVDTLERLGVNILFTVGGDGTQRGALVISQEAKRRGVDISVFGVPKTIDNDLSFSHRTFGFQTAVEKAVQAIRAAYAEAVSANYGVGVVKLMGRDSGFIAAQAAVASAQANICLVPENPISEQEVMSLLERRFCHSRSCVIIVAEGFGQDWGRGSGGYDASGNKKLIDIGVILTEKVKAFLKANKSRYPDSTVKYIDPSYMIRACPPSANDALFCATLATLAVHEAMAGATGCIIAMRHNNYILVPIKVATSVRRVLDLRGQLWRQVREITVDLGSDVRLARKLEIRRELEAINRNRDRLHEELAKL
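Activity is normalized to no-enzyme wells (full inhibition) and 1.25 nM enzyme wells (no inhibition). Reaction: 0.5 mM F6P, 0.1 mM ATP, 45 min RT, ADP-Glo luminescence; concentration-response curves fitted and classed by quality.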
Pin1 inhibitor: qHTS Assay to Find Inhibitors of Pin1; Pin1 FP peptide displacement, HiFluor488, 10 min; Potency, µM (top dose mostly 115 µM), inactives show top-dose activity, negative = inhibition, usual class: inhibitors; 0.009% of 390,000 active; AID 504891, 2011; active = well fitted inhibition curve with a large enough effect in the polarisation, with a control signal flat, not every such curve was filed as active; inconclusive = small, poorly fitted or top-dose-only effect, or effect the other way, or a change in a side signal; inactive = no such curve, though single readings can be large or run the other way; the % refers to the polarisation; also: % is scaled to controls: 0 for no effect and ±100 for the full control effect
Target sequence (Q13526 whole entry, looked up): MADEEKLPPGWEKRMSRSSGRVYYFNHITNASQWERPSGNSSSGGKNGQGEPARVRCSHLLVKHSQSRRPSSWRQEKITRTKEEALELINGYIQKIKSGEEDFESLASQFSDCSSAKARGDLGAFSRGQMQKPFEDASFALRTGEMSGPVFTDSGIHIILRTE
Numbers without * were called inactive; i = inactive; ? = inconclusive; . = no result shown; [ ] = another dose, or the depositor's remark. Unless noted, calls follow the shape of the dose curve; as a rule, active = well fitted curve in the direction sought with a large enough effect; inconclusive = small, poorly fitted or top-dose-only effect, or another doubt; inactive = no such curve, though single readings can be large; an effect the other way counts as inactive or inconclusive. Potency is read from the fitted curve at half-maximal effect.

SMILES	S-ASM inh	VDR inhibitor	TDP1 block	PLK1 PBD inh	Tb PFK block	Pin1 inhibitor
O=C(CN1C(=O)c2ccccc2S1(=O)=O)Nc1ncc([N+](=O)[O-])s1	-3.6%	-17.3%	.	18.9µM*	0.6%	-6.4%
COc1ccc(S(=O)(=O)Nc2cccc(-c3ccc4nncn4n3)c2)c(OC)c1	-1.1%	?	-7.4%	16.8µM*	-21.7%	3.8%
CCc1c(C(C)S(=O)(=O)c2ccc(C)cc2)[nH]c(=O)n1-c1ccc(OC(F)(F)F)cc1 (stereo unspecified)	-3.4%	-16.7%	3.8%	26.7µM*	-12.4%	3.2%
COc1ccc(NC(=O)Cn2c(=O)n(C(C)C)c(=O)c3oc4ccccc4c32)cc1Cl	.	6.9%	2.6%	.	.	15.1%
NC1=C(Br)C(=O)c2ncccc2C1=O	-2.4%	?	.	7.52µM*	.	-1.9%
c1ccc(Nc2c(-c3c[nH]c4ccccc34)nc3ccccn23)cc1	.	-12.3%	8.8%	.	.	0.8%
Cc1cc(C)nc(NC2=NCCN2C(=O)NC2CCCCC2)n1	-1.1%	-15.4%	4.7%	7.52µM*	-0.8%	-0.3%
C[C@H](CN1c2ccccc2Sc2cccnc21)N(C)C	.	-26.5%	.	.	.	.
Cn1c(N)c(C(=O)COC(=O)CC(NC(N)=O)c2ccc(Cl)cc2)c(=O)n(C)c1=O (stereo unspecified)	-6.3%	-15.0%	11.0%	-7.6%	3.5%	-4.0%
Cc1nc(NS(=O)(=O)c2ccccc2)sc1NC(=O)OC(C)C	5.2%	7.1%	-7.2%	0.0%	-6.7%	-9.2%
N#C/C(=C\c1cccc(Cl)c1)C(=O)c1ccccc1	8.3%	?	8.6%	0.844µM*	12.8%	6.2%
Cn1nc(C(=O)Nc2nc(-c3ccccn3)cs2)c2ccccc2c1=O	-3.5%	?	12.3%	13.4µM*	-0.4%	-5.0%
Cc1cc(C)n(-c2nc(NC(C)C)nc(NC(C)(C)C)n2)n1	.	-8.9%	0.5%	.	.	1.5%
COc1ccc(CN2C(=O)C(NC(=O)c3ccccc3C)(C(F)(F)F)N=C2c2ccccc2)cc1 (stereo unspecified)	.	-16.0%	4.5%	.	.	20.7%
CC(C)(C)N(NS(=O)(=O)c1ccc(F)cc1)c1ccccc1	2.4%	44.7µM*	.	?	-17.4%	10.6%
CCc1c(C)sc2c1CCN(Cc1cccc(F)c1)C2c1ccccc1 (stereo unspecified)	.	1.6%	-3.8%	.	.	?
Cc1cccc(CNC(=O)CCCn2c(=O)c3cccn3c3ccc(F)cc32)c1	.	-2.9%	0.0%	.	.	-1.5%
Cc1ccc([C@@H]2CC=C(C(=O)O)[C@H](c3ccc(Cl)cc3)N2S(=O)(=O)c2ccccc2C)cc1	-1.0%	-14.3%	2.2%	21.2µM*	-1.8%	.
COc1ccc(-n2cc(C(=O)NCCc3ccc(C)cc3)c3ccccc3c2=O)cc1	.	-7.5%	3.9%	.	.	-1.5%
Cc1ccc(NC(=O)c2cc(=O)n(Cc3ccccc3)c(=O)[nH]2)cc1C	1.7%	?	2.5%	23.8µM*	-4.3%	6.1%
N#Cc1ccc2c(c1)nnn2-c1ccccc1	-0.5%	10.3%	.	4.0%	.	0.0%
CCOc1nc2cccc(C(=O)OC(C)OC(=O)OC3CCCCC3)c2n1Cc1ccc(-c2ccccc2-c2nn[nH]n2)cc1 (stereo unspecified)	.	44.7µM*	-5.3%	.	.	.
CC(C)N(C(=O)Nc1ccc2nsnc2c1)C(C)C	57.5%	14.1µM*	5.1%	13.4µM*	-30.6%	.
CCn1c(SC(=O)NC2CCCCC2)nnc1-c1cccs1	-6.1%	9.4%	?	2.67µM*	4.3%	-9.1%
O=C1[C@H]2[C@H]3[C@H](O)[C@H](O)C/C(=N/OCc4ccccc4)[C@H]3CC[C@@H]2C(=O)N1c1cccc(Oc2ccccc2)c1	.	.	10.1%[21 µM]	.	.	.
SMILES	S-ASM inh	VDR inhibitor	TDP1 block	PLK1 PBD inh	Tb PFK block	Pin1 inhibitor
COc1ccc(C(=O)NNC(=O)c2ccccn2)cc1	-1.8%	-13.5%	-1.9%	1.8%	15.1µM*	-3.3%
O=C(O)c1ccc2c(c1)C(=O)N([C@H](Cc1ccccc1)C(=O)O)C2=O	.	.	4.4%	.	8.0%	0.1%
Nc1cc([N+](=O)[O-])ccc1N1C(=O)CCCC1=O	3.1%	-13.5%	20µM*	-12.6%	?	1.6%
O=c1cc(NCCc2ccccc2)c2ccccc2o1	2.4%	-14.1%	-5.1%	23.8µM*	4.1%	-5.7%
COc1ccc(/C=C2\C(=O)NC(=S)N2C(=O)c2ccc(F)cc2)cc1	.	4.0%	20µM*	42.7%	10.6%	?
CN1CCN(c2ccc(-c3nc(-c4ccccc4)no3)cc2[N+](=O)[O-])CC1	.	7.9%	11.4%	.	.	-5.5%
CCc1ccc(NC(=O)C(CC)n2c(=O)c(C(F)(F)F)nc3ccccc32)cc1 (stereo unspecified)	.	0.5%	0.0%	.	.	3.2%
COc1ccc(N(C(=O)C(C)C)S(=O)(=O)c2cccs2)cc1	3.6%	-6.5%	3.0%	0.1%	-1.4%	-3.9%
CC(Oc1ccc(F)cc1)C(=O)Nc1cccc(-c2nn[nH]n2)c1 (stereo unspecified)	12.7%	?	4.9%	21.2µM*	-11.3%	-27.0%
Oc1c(C(c2ccccn2)N2CCCCC2)cc(Cl)c2cccnc12 (stereo unspecified)	0.1%	?	10.8%	29.9µM*	11.3%	-8.4%
Cc1nc2nc(-c3ccc(Cl)cc3)cn2nc1C	i	4.7%	4.9%	-5.2%	-0.2%	7.5%
Cc1ccc(NC(=O)Nc2ccccc2)nc1	-10.6%	3.7%	.	-3.0%	.	2.3%
Cc1ccc(CNC(=O)C2CCCN(c3ncnc4onc(-c5ccc(F)cc5)c34)C2)cc1 (stereo unspecified)	.	10.5%	-3.2%	.	.	0.2%
CCC1CN(C(=O)N2CCC(C(=O)NCc3ccc(N(C)C)cc3)CC2)c2ccccc2O1 (stereo unspecified)	.	7.0%	2.6%	.	.	-2.5%
Cc1cc2c(n1-c1ccc(C(=O)NCCc3ccc(Cl)cc3)cc1)CCC(C)C2 (stereo unspecified)	.	-0.7%	1.2%	.	.	5.8%
O=S1(=O)N=C(Oc2ccc(Br)cc2)c2ccccc21	.	.	2.2%	.	.	-1.4%
C=CCNC(=O)C(=O)NCC(c1ccc2c(c1)OCO2)N1CCN(c2ccc(F)cc2)CC1 (stereo unspecified)	-1.5%	?	5.7%	23.8µM*	2.2%	-3.1%

Bioassay records (PubChem)
